Assay results taken from PubChem BioAssay (EPA / NIEHS).
Inconclusive results are not listed. Activity calls are given as the source filed them. Rule for the calls, unless noted: active = hit-call score of the fitted dose curve at least 0.9, where 1 is the maximum; inactive = score below 0.9.

What was measured:
[1] = ATG_NFI_CIS: Attagene CIS-FACTORIAL HepG2 Assay for human Nuclear Factor I (NFI) (AID 2282989); conditions: HepG2 cis-regulatory reporter, NFI response element transcription; actives raise or lower the signal
Outline: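 Endogenous TF activity in HepG2 cells transiently transfected with cis-element-driven multiplexed reporter units, read 24 h after dosing. Reporter mRNA quantified by RT-PCR, 6-FAM labelling, HpaI digestion and capillary electrophoresis; bidirectional fit versus DMSO.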

[2] = target: Myc proto-oncogene protein (Homo sapiens) (UniProt P01106); experiment: ATG_Myc_CIS: Attagene CIS-FACTORIAL HepG2 Assay for human Myelocytomatosis (Myc) Proto-Oncogene Transcription Factor (AID 2282990); conditions: HepG2, Attagene cis-reporter transcription factor activity; actives raise or lower the signal
Myc proto-oncogene protein (Homo sapiens), sequence (P01106 whole entry, looked up): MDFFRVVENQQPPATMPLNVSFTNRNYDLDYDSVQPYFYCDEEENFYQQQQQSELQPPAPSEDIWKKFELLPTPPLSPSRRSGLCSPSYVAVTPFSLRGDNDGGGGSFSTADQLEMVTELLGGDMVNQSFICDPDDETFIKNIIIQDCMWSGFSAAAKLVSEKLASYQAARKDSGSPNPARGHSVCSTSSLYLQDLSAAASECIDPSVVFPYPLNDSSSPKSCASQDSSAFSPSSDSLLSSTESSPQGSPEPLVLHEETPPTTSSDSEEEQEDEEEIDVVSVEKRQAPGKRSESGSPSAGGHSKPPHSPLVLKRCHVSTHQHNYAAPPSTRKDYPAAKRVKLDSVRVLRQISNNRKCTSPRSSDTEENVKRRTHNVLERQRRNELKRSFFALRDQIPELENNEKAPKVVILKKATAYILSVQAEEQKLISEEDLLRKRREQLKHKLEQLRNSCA
Outline: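 Multiplexed cis-reporter transcription in HepG2 cells after 24 h chemical treatment. Reporter mRNA measured by RT-PCR and capillary electrophoresis fluorescence; activity fitted bidirectionally against DMSO control.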

[3] = ATG_NF_kB_CIS: Attagene CIS-FACTORIAL HepG2 Assay for human Nuclear Factor Kappa B (NF-kB) (AID 2282991); conditions: HepG2 Attagene cis-factorial NF-kB reporter mRNA; actives raise or lower the signal
Outline: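 After 24 h compound incubation, transfected HepG2 cells yield total RNA; reporter cDNA is PCR-amplified, end-labelled with 6-FAM, HpaI-digested and analysed on a genetic analyser. Endogenous factor activity, DMSO-referenced bidirectional fit.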

[4] = ATG_NRF2_ARE_CIS: Attagene CIS-FACTORIAL HepG2 Assay for human Nuclear Factor Erythroid 2 Related Factor 2 (NFR2) response to Antioxidant Response Elements (ARE) (AID 2282992); conditions: HepG2 Attagene ARE/NRF2 reporter, transcription factor activity; actives raise or lower the signal
Outline: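 Transient MRTU transfection of HepG2; 24 h compound exposure; TriZol RNA, RT with oligo(dT), PCR, 6-FAM primer extension, HpaI cut, CE. Bidirectional fit vs DMSO.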

[5] = ATG_Oct_MLP_CIS: Attagene CIS-FACTORIAL HepG2 Assay for human Octamer-Binding Transcription Factor (Oct) (AID 2282993); conditions: HepG2 Attagene cis-factorial Oct reporter, mRNA; actives raise or lower the signal
Outline: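 HepG2 cells transiently transfected with cis-element-driven reporter transcription units (endogenous TF activity); 24 h compound exposure. Reporter mRNA quantified by RT-PCR, 6-FAM labelling, HpaI digestion and capillary electrophoresis; bidirectional fit versus DMSO baseline.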

[6] = target: Cellular tumor antigen p53 (Homo sapiens) (UniProt P04637); experiment: ATG_p53_CIS: Attagene CIS-FACTORIAL HepG2 Assay for human p53 Transcription Factor (AID 2282994); conditions: HepG2 p53 cis-element reporter, Attagene mRNA; actives raise or lower the signal
Cellular tumor antigen p53 (Homo sapiens), sequence (P04637 whole entry, looked up): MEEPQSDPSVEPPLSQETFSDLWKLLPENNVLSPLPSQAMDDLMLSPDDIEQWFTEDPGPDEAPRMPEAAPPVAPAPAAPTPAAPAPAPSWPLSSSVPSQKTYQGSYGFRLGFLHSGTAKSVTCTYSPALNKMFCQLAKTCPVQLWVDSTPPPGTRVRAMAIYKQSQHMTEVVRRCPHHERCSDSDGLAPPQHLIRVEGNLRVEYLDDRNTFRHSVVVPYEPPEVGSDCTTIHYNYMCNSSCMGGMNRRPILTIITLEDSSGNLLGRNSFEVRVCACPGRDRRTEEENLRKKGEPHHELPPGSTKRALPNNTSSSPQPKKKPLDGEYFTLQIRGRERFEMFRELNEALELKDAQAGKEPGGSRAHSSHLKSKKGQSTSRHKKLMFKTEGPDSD
Outline: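 HepG2, transient MRTU transfection (cis promoter elements, endogenous TFs); 24 h dosing; RNA isolation, RT-PCR, 6-FAM primer extension, HpaI digest, CE fluorescence; bidirectional fit vs DMSO.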

[7] = BSK_3C_TissueFactor: BioMAP Diversity Plus: 3C Assay for Tissue Factor Biomarker Activity (AID 2282997); conditions: BioMAP 3C HUVEC, tissue factor biomarker readout; actives raise or lower the signal
Outline: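 Primary human umbilical vein endothelial cells in the 3C system were exposed to test chemical for 24 h, then Tissue Factor measured by ELISA. Activity was fitted bidirectionally against DMSO as negative control and baseline.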

[8] = BSK_3C_uPAR: BioMAP Diversity Plus: 3C Assay for Urokinase-type plasminogen activator receptor (uPAR) Biomarker Activity (AID 2282998); conditions: BioMAP 3C HUVEC, uPAR biomarker ELISA; actives raise or lower the signal
Outline: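 Primary human umbilical vein endothelial cells, 3C system; surface uPAR measured by ELISA 24 h after dosing. Cytotoxicity via SRB total protein in parallel cultures; bidirectional fit against DMSO.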

[9] = BSK_3C_VCAM1: BioMAP Diversity Plus: 3C Assay for Vascular cell adhesion molecule 1 (VCAM1) Biomarker Activity (AID 2282999); conditions: BioMAP 3C HUVEC, VCAM1 ELISA, cytokine-stimulated; actives raise or lower the signal
Outline: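 Human umbilical vein endothelial cells were dosed with compound for 24 h, after which cell-surface VCAM-1 was quantified by ELISA. Bidirectional curve fitting used DMSO as negative control and activity baseline.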

[10] = BSK_4H_Eotaxin3: BioMAP Diversity Plus: 4H Assay for Eotaxin 3 Biomarker Activity (AID 2283000); conditions: primary human endothelial cells (HUVEC); actives raise or lower the signal
Outline: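 HUVEC, 24 h post-dose, ELISA for Eotaxin-3/CCL26. Gain or loss of signal fitted bidirectionally vs DMSO baseline.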

[11] = target: human Peroxisome Proliferator-activated Receptor delta (PPARd), PPARD (gene 5467) (UniProt Q03181); experiment: ATG_PPARd_TRANS: Attagene TRANS-FACTORIAL HepG2 Assay for human Peroxisome Proliferator-activated Receptor delta (PPARd) (AID 2283002; active = hit-call score of the fitted dose curve at least 0.9, where 1 is the maximum)
human Peroxisome Proliferator-activated Receptor delta (PPARd), PPARD (gene 5467), sequence (Q03181 whole entry, looked up, the tested form may be a part): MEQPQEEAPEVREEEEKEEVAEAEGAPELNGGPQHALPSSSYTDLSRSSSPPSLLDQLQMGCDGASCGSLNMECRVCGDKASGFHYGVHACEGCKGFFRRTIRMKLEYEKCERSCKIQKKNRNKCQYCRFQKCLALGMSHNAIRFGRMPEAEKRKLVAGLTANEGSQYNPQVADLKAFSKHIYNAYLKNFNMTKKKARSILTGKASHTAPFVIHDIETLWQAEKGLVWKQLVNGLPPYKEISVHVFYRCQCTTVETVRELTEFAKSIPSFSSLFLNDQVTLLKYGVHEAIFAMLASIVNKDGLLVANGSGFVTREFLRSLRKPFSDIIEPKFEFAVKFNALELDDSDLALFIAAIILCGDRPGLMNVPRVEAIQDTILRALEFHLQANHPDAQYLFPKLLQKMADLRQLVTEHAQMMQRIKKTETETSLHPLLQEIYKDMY
Outline: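 Multiplexed trans-activation format: HepG2 liver cells expressing exogenous NR-Gal4 chimeras and GAL4-UAS reporters were exposed for 24 h. Reporter mRNA was detected by RT-PCR with capillary electrophoresis fluorescence; activity fitted as gain of signal relative to DMSO.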

[12] = read-out: Intercellular Adhesion Molecule 1 (ICAM1), ICAM1 (gene 3383); experiment: BSK_3C_ICAM1: BioMAP Diversity Plus: 3C Assay for Intercellular Adhesion Molecule 1 (ICAM1) Biomarker Activity (AID 2283003); conditions: primary human endothelial cells (HUVEC); actives raise or lower the signal
Outline: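 Primary human umbilical vein endothelial cells in the BioMAP 3C system were exposed to chemicals for 24 h, then ICAM-1 was quantified by ELISA. Activity was fitted bidirectionally against the DMSO negative control baseline.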

[13] = target: Peroxisome proliferator-activated receptor gamma (Homo sapiens) (UniProt P37231); experiment: ATG_PPARg_TRANS: Attagene TRANS-FACTORIAL HepG2 Assay for human Peroxisome Proliferator-activated Receptor-gamma (PPARg) (AID 2283007; active = hit-call score of the fitted dose curve at least 0.9, where 1 is the maximum)
Peroxisome proliferator-activated receptor gamma (Homo sapiens), sequence (P37231 whole entry, looked up, the tested form may be a part): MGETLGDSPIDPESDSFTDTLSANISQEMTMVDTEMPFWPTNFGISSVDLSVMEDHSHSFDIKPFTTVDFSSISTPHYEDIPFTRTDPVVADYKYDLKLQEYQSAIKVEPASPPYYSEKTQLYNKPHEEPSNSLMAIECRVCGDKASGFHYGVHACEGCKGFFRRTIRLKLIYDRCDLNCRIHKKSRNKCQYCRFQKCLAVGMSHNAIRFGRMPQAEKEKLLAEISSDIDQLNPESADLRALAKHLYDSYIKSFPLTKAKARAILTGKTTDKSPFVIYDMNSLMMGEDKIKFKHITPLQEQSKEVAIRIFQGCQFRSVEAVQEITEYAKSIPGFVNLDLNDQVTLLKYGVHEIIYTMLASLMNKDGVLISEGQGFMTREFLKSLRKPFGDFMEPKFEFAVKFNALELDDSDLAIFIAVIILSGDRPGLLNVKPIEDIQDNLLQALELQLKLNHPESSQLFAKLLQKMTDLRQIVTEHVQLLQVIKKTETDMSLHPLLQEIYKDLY
Outline: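 Liver-derived HepG2 cells expressing an exogenous NR-Gal4 chimera alongside GAL4-UAS reporter genes; 24 h exposure. Fluorescence of reporter RT-PCR products, separated by capillary electrophoresis, gives mRNA induction relative to DMSO.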

[14] = target: Nuclear receptor subfamily 1 group I member 2 (Homo sapiens) (UniProt O75469); experiment: ATG_PXR_TRANS: Attagene TRANS-FACTORIAL HepG2 Assay for human Pregnane X Receptor (PXR) (AID 2283008; active = hit-call score of the fitted dose curve at least 0.9, where 1 is the maximum)
Nuclear receptor subfamily 1 group I member 2 (Homo sapiens), sequence (O75469 whole entry, looked up, the tested form may be a part): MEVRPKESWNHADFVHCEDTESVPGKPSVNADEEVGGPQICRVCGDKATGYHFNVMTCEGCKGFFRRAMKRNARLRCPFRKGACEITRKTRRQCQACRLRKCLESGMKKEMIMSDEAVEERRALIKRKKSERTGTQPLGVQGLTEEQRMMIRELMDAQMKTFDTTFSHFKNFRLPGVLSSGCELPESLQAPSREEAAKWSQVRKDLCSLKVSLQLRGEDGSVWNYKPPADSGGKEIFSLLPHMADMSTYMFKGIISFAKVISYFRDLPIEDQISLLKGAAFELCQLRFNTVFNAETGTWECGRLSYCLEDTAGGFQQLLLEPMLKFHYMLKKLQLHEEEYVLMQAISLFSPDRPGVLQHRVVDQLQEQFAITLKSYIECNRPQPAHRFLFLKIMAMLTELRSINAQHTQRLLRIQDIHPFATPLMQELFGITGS
Outline: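 Read-out is fluorescence of labelled reporter cDNA fragments separated by capillary electrophoresis after RT-PCR and HpaI digestion. Source: HepG2 cells carrying PXR-GAL4/UAS reporter constructs, treated 24 h; activity fitted upward relative to DMSO.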

[15] = target: human Peroxisome Proliferator-activated Receptor alpha (PPARa), PPARA (gene 5465) (UniProt Q07869); experiment: ATG_PPARa_TRANS: Attagene TRANS-FACTORIAL HepG2 Assay for human Peroxisome Proliferator-activated Receptor alpha (PPARa) (AID 2283001; active = hit-call score of the fitted dose curve at least 0.9, where 1 is the maximum;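 for AC50: potency for gain of reporter signal over DMSO so agonist or activator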)
human Peroxisome Proliferator-activated Receptor alpha (PPARa), PPARA (gene 5465), sequence (Q07869 whole entry, looked up, the tested form may be a part): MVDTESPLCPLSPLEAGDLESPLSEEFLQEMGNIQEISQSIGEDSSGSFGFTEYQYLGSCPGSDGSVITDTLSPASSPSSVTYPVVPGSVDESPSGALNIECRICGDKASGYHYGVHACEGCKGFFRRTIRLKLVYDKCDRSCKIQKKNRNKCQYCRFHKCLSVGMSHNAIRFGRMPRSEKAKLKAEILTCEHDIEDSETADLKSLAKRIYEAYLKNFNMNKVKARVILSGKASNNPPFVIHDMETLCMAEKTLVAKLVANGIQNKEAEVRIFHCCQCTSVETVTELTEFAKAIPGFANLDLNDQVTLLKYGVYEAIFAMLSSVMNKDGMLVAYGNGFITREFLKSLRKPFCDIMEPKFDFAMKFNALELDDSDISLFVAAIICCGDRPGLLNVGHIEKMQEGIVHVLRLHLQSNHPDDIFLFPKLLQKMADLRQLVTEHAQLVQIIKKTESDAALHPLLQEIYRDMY
Outline: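 HepG2 cells transiently transfected with multiplexed GAL4-UAS reporter units and chimeric NR-Gal4 constructs were dosed for 24 h. Reporter mRNA was measured by RT-PCR with fluorescent labelling and capillary electrophoresis; gain of signal fitted against DMSO.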

[16] = target: human Retinoic Acid Receptor beta (RARb), RARB (gene 5915) (UniProt P10826); experiment: ATG_RARb_TRANS: Attagene TRANS-FACTORIAL HepG2 Assay for human Retinoic Acid Receptor beta (AID 2283004; active = hit-call score of the fitted dose curve at least 0.9, where 1 is the maximum)
human Retinoic Acid Receptor beta (RARb), RARB (gene 5915), sequence (P10826 whole entry, looked up, the tested form may be a part): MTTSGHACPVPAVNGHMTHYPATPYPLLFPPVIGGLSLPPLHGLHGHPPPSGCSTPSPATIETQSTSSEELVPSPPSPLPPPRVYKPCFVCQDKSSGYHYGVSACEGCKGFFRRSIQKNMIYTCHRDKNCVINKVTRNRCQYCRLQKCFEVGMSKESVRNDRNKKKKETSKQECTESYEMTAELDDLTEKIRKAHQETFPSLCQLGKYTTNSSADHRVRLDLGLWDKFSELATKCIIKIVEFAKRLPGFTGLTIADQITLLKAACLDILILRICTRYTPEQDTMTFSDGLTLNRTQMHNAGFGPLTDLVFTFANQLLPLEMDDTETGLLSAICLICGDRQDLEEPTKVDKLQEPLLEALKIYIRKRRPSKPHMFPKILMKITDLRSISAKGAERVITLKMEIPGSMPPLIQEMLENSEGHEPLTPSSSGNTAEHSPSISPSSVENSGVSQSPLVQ
Outline: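 HepG2 cells transiently transfected with multiplexed GAL4-UAS reporter units expressing chimeric NR–Gal4 fusions; 24 h compound exposure. Reporter mRNA quantified by RT-PCR, 6-FAM labelling, HpaI digestion and capillary electrophoresis; gain-of-signal fitted against DMSO baseline.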

[17] = BSK_3C_Proliferation: Cell Proliferation Assessment in the BioMAP Diversity Plus: 3C Assay (AID 2283006); conditions: primary human endothelial cells (HUVEC);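 for AC50: potency may reflect either rise or fall in cell number versus DMSO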
Outline: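 Human umbilical vein endothelial cells were grown sub-confluent and exposed to chemical for 48 h, then fixed with 10% TCA and stained with 0.1% sulforhodamine B; absorbance at 560 nm gave relative cell number, fitted bidirectionally against DMSO baseline.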

[18] = target: Retinoic acid receptor alpha (Homo sapiens) (UniProt P10276); experiment: ATG_RARa_TRANS: Attagene TRANS-FACTORIAL HepG2 Assay for human Retinoic Acid Receptor alpha (RARa) (AID 2283005; active = hit-call score of the fitted dose curve at least 0.9, where 1 is the maximum;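 for AC50: potency for increased reporter signal meaning RARa activation over DMSO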)
Retinoic acid receptor alpha (Homo sapiens), sequence (P10276 whole entry, looked up, the tested form may be a part): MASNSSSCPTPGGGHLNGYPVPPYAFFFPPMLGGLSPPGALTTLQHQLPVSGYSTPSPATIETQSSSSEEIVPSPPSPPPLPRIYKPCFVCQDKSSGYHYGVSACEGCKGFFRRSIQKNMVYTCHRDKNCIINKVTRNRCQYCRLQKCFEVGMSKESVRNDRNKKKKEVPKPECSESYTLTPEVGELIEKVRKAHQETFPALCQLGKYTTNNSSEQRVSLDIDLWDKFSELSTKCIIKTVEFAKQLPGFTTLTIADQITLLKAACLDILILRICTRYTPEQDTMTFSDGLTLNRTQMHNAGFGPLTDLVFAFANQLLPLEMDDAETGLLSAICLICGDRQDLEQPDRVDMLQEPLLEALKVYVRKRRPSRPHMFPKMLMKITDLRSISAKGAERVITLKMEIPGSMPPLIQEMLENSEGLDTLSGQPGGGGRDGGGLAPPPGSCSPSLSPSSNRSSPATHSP
Outline: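 HepG2 cells transiently transfected with multiple reporter units expressing chimeric RARα-GAL4 fusion, with GAL4-UAS-driven reporters. After 24 h compound exposure, reporter mRNA induction quantified by RT-PCR and capillary electrophoresis with fluorescent labeling; gain-of-signal fitted relative to DMSO control.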

[19] = target: human Retinoic Acid Receptor gamma (RARg), RARG (gene 5916) (UniProt P13631); experiment: ATG_RARg_TRANS: Attagene TRANS-FACTORIAL HepG2 Assay for human Retinoic Acid Receptor gamma (RARg) (AID 2283009; active = hit-call score of the fitted dose curve at least 0.9, where 1 is the maximum;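 for AC50: AC50 is for reporter induction above DMSO meaning RARg activation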)
human Retinoic Acid Receptor gamma (RARg), RARG (gene 5916), sequence (P13631 whole entry, looked up, the tested form may be a part): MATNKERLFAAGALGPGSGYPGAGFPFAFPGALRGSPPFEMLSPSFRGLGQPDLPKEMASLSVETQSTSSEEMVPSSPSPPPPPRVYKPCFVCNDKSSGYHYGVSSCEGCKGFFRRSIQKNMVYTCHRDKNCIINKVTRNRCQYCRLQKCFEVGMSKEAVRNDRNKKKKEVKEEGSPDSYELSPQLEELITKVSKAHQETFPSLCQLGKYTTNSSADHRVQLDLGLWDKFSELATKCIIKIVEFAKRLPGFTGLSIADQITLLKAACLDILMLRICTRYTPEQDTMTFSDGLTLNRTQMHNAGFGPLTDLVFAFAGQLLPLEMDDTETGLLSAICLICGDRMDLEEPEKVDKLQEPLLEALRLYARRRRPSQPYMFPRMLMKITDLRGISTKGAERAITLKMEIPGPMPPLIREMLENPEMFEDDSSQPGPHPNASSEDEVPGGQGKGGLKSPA
Outline: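 HepG2 cells transiently transfected with multiplexed reporter units expressing chimeric RARg-GAL4 and GAL4-UAS-driven reporters; 24 h compound exposure. Reporter mRNA quantified by RT-PCR with fluorescent labelling and capillary electrophoresis; gain-of-signal fitted relative to DMSO baseline.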

[20] = target: human RAR-related Orphan Receptor beta (RORb), RORB (gene 6096) (UniProt Q92753); experiment: ATG_RORb_TRANS: Attagene TRANS-FACTORIAL HepG2 Assay for human RAR-related Orphan Receptor beta (RORb) (AID 2283010; active = hit-call score of the fitted dose curve at least 0.9, where 1 is the maximum)
human RAR-related Orphan Receptor beta (RORb), RORB (gene 6096), sequence (Q92753 whole entry, looked up, the tested form may be a part): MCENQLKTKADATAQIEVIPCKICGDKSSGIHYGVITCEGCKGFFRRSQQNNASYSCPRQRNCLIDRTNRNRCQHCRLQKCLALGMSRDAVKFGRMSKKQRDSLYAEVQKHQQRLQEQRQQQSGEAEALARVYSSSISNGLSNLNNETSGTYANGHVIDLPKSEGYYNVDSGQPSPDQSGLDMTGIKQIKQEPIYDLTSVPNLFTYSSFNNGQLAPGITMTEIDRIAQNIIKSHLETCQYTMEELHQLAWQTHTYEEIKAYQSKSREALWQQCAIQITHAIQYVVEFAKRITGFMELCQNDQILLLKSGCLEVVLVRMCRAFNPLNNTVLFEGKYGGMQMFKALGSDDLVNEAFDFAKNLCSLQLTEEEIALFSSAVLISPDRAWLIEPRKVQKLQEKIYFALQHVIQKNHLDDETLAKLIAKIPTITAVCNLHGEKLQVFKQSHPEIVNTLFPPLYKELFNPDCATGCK
Outline: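 HepG2 cells were transiently transfected with multiplexed GAL4-UAS reporter units expressing chimeric nuclear receptor–GAL4 proteins, then dosed for 24 h. Reporter mRNA was quantified by RT-PCR with fluorescent labelling and capillary electrophoresis; gain of signal was fitted relative to DMSO.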

Measured: AC50

CCOC(=O)C(C#N)=C(c1ccccc1)c1ccccc1
active: [4] 27.6 µM | [13] 7.45 µM | [14] 1.24 µM
inactive: [1] | [2] | [3] | [5] | [6] | [7] | [8] | [9] | [10] | [11] | [12]

CC(=O)Nc1ccc(C(=O)CCl)cc1
inactive: [2] | [5] | [6] | [16] | [14]
active: [1] 8.18 µM | [3] 2.5 µM | [4] 0.41 µM | [7] 9.37 µM | [8] 9.48 µM | [9] 6.27 µM | [10] 6.53 µM | [15] 2.66 µM | [12] 8.45 µM | [17] 6.13 µM | [13] 2.31 µM

CCc1cc(Cc2cc(CC)cc(C(C)(C)C)c2O)c(O)c(C(C)(C)C)c1
active: [1] 13.5 µM | [3] 17.4 µM | [4] 7.08 µM | [5] 16.3 µM | [15] 51.9 µM | [18] 8.99 µM | [13] 7.31 µM | [14] 0.028 µM | [19] 9.1 µM
inactive: [2] | [6] | [11] | [16]

Clc1cc(Cl)c(-c2c(Cl)c(Cl)cc(Cl)c2Cl)cc1Cl
inactive: [1] | [2] | [3] | [5] | [6] | [11] | [12] | [13] | [20]
active: [4] 26.7 µM | [7] 10 µM | [8] 17.1 µM | [9] 12.9 µM | [10] 12.5 µM | [14] 4.6 µM

CC(=O)c1ccccn1
inactive: [1] | [2] | [3] | [4] | [5] | [6]

CS(=O)(=O)c1ccc(C2=C(c3ccccc3)C(=O)OC2)cc1
inactive: [1] | [2] | [3] | [4] | [5] | [6] | [7] | [8] | [9] | [10] | [12] | [16] | [17] | [13] | [14]

CC1(C)C2=CCCC(C)(C)[C@]23CC[C@H]1C3
inactive: [1] | [2] | [3] | [5] | [6] | [7] | [9] | [11] | [12] | [16] | [13] | [19] | [20]
active: [4] 100 µM | [8] 36.4 µM | [10] 27.3 µM | [14] 1.31 µM

O=C1OC2(c3ccccc31)c1ccc(O)c(Br)c1Oc1c2ccc(O)c1Br
inactive: [1] | [2] | [3] | [4] | [5] | [6] | [15] | [11] | [12] | [18] | [13] | [19] | [20]
active: [7] 31.9 µM | [8] 20 µM | [9] 20 µM | [10] 28.9 µM | [14] 57 µM
